Only some compounds are listed: those with a hit (about 3.9% of all), similar ones and a draw of the others.
Mot1-301 SUMO = blocks SUMOylation pathway, rescuing yeast Mot1-301 growth | AID 2716 | 1% of 320,000 active | S. cerevisiae Mot1-301 growth rescue, ATP luminescence, 38.5C; percent above DMSO median, 100 means doubled | growth rescue, % at 18.8 µM;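 active means every valid replicate shows activation above 250% relative to neutral control wells; inactive means the rest, any valid replicate at or below 250%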;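 further: OY570 slx delta 5 strain wells were the positive control but not used for scaling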
ALR inh = human ALR oxidase inhibition via reduced H2O2. P55789. purified ALR, DTT oxidation, H2O2 HRP-luminol luminescence. inhibition, % (concentration not given with the values). 3.8% of 290,000 active. AID 485317;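 active means mean replicate inhibition above about 79%, with every replicate also reaching it, limit read from the data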
Target sequence (P55789 whole entry, looked up): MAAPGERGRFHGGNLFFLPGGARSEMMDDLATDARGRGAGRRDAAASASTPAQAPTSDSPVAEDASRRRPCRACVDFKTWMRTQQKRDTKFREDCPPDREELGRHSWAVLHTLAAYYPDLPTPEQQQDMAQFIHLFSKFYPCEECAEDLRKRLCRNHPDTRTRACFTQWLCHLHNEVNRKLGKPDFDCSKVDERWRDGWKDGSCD
CASP6 VEID inh = caspase-6 (human) enzyme inhibition; P55212; 0.53% of 350,000 active; inhibition, % at 12.5 µM; purified caspase-6, Z-VEID-R110 cleavage fluorescence;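 active means mean inhibition across replicates at least about 35%, with every replicate also reaching that limit, limit read from the data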;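 further: 0% = median of neutral control wells and 100% = no fluorescence left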
Target sequence (P55212 24-179 limits assumed): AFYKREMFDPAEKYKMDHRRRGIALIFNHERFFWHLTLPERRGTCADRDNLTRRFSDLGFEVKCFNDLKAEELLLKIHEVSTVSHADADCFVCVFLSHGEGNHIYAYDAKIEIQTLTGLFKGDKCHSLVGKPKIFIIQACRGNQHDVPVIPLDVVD
Target sequence (P55212 194-293 limits assumed): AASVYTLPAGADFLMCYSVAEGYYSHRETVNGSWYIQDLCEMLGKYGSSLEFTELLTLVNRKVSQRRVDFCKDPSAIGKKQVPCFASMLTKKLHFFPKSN
N-glyco inh = N-linked glycosylation inhibition; 0.23% of 360,000 active; reporter increase, % at 12.5 µM; D54 ERlucT glycosylation luciferase reporter, 24 h; percent of 100 nM tunicamycin response;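 active means mean luciferase reporter signal, scaled so untreated is 0 and the glycosylation-blocking control 100, at or above a set limit in every replicate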;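 further: luciferase carries N-glycosylation sites so blocking glycosylation raises the light; 0% = median of neutral control wells and 100% = median of 100 nM tunicamycin wells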
NSD2 inh = NSD2 (human) methyltransferase inhibition. O96028. NSD2 peptide methylation, AlphaScreen, 120 min. inhibition, % at 12.5 µM. 0.54% of 310,000 active. AID 743445; in the data active means inhibition above about 50%
CDK5 inh = CDK5/p35 (human) kinase inhibition; Q00535+Q15078; Recombinant CDK5/p35, ADP-Glo luminescence, 60 min; inhibition, % at 10 µM; 0.01% of 330,000 active;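 active means highest replicate inhibition of at least 50% and at least 75% of replicates reaching 50%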;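 further: plate controls were DMSO neutral control for no effect and GW8510 at 10 µM for full effect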
Yeast Mot1 SUMO = SUMO pathway inhibitors in yeast Mot1-301 growth; shares compounds with Mot1-301 SUMO; S. cerevisiae Mot1-301 galactose growth, ATP luminescence, 24 h; -100 = growth of slx-deleted rescue strain; growth activity, percent, % at 42 µM; 2,300 tested, under 10 active;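 active means Signal drops as the depositor expects, and the fitted half-maximal dose is no more than ten times the top valid tested dose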;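 further: more negative values mean stronger growth rescue toward the control strain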
Starred values were filed as active, the others as inactive; . = no result shown; + = active, no number; [ ] = dose if it differs, or a comment.

SMILES | Mot1-301 SUMO | ALR inh | CASP6 VEID inh | N-glyco inh | NSD2 inh | CDK5 inh | Yeast Mot1 SUMO
C[C@H](CO)N1C[C@H](C)[C@@H](CN(C)Cc2ccc(Cl)c(Cl)c2)Oc2ccc(NC(=O)c3ccncc3)cc2C1=O | . | . | 1.2 | . | . | . | .
C/C=C\C=C/C(=O)Nc1cccc(C2=NOC3(C2)C[C@@H](C(N)=O)N(C(=O)c2ccccc2)C3)c1 (some centres not stated) | 433.3* | 27.7 | . | . | . | . | 0.0
O=c1cc(COc2ncnc3ccccc23)nc2sccn12 | 542.6* | 3.2 | 1.5 | -0.3 | -3.6 | 1.5 | 0.2
CCc1c(C)sc(NC(=O)c2cc(-c3ccco3)on2)c1C#N | -5.4 | 35.5 | . | 2.0 | 12.8 | -1.5 | .
CCOc1ccc(-n2c(COc3ccccc3)nnc2SCc2nc3ccccc3[nH]2)cc1 | . | . | . | . | -2.9 | . | .
O=C(c1cc2ccccc2o1)N1CCN(C/C=C/c2ccccc2)CC1 | 540.8* | 0.4 | -0.3 | 0.9 | 1.8 | -0.8 | -0.3
Cc1oc(-c2ccc(Cl)cc2)nc1CS(=O)CC(=O)NCc1ccc2c(c1)OCO2 (configuration not stated) | -10.3 | 57.9 | -0.5 | 2.9 | . | 1.2 | .
O=C(CCNC(=O)c1ccccc1)Nc1cccnc1 | 455.2* | -1.4 | . | 2.5 | -0.8 | 0.9 | 1.1
C[C@H]1CN([C@@H](C)CO)C(=O)c2cc(C3=CCCCC3)cnc2O[C@@H]1CN(C)C(=O)NC1CCCC1 | . | . | 1.4 | . | . | . | .
O=C(Nc1cnn(Cc2ccc(Cl)cc2)c1)c1ccc([N+](=O)[O-])cc1 | 390.2* | -6.4 | . | -1.4 | 2.9 | -4.5 | 0.7
CCCc1ccccc1OCCNC(C)=O | + | 7.4 | . | 0.4 | -3.0 | -1.8 | 0.5
CCSc1nc(N)nc2c1ncn2C1OC(CO)C(O)C1O (configuration not stated) | . | . | 0.2 | 1.9 | 0.2 | 0.0 | .
CCN(CCNC(=O)C1CCC(=O)N1Cc1ccc(C)cc1)c1ccccc1 (configuration not stated) | -3.6 | . | -2.8 | 1.7 | 0.9 | 0.2 | .
O=C(COc1ccc(F)cc1Cl)N(Cc1nnc(-c2ccccc2Cl)o1)C1CC1 | 509.6* | . | -0.5 | 0.1 | -0.2 | -0.2 | 0.1
CCCNC(=O)C[C@@H]1CC[C@@H]2[C@@H](COc3ccc(NC(=O)Nc4ccccc4F)cc3C(=O)N2C)O1 | . | . | 1.7 | . | . | . | .
Cc1cc2c(cc1C)-c1nnc(-c3ccc4ccccc4n3)n1C(C)(C)C2 | 643.8* | -5.9 | . | . | . | . | 0.2
Cc1nc(N2CCN(Cc3ccccc3)CC2)nc2c1C(=O)CC(c1ccco1)C2 (configuration not stated) | 22.8 | -7.6 | . | -5.3 | 1.4 | -0.6 | .
COc1cccc(OC)c1C(=O)Nc1ccc2c(c1)N(S(=O)(=O)c1cccs1)CCC2 | 490.2* | -10.8 | 1.2 | -2.8 | -5.6 | -3.8 | 0.4
CN1C(=S)SC2CS(=O)(=O)CC21C (configuration not stated) | 516.8* | -7.6 | -0.3 | 2.8 | -3.3 | -0.3 | -0.2[21 µM]
Cn1c(=O)c2c(nc(CN3CCc4ccccc4C3)n2CCCO)n(C)c1=O | 7.1 | -19.9 | -0.9 | 0.6 | 1.8 | -0.7 | .
COc1ccccc1C=NNC(=O)c1ccncc1 | . | . | 0.1 | 1.6 | -1.2 | -0.6 | .
COc1ccc([C@@H]2CC(=O)c3c(O)cc(O[C@@H]4OC(CO[C@@H]5OC(C)[C@H](O)[C@H](O)C5O)[C@@H](O)[C@@H](O)C4O)cc3O2)cc1O (some centres not stated) | 4.6 | 5.6 | 0.1 | 1.6 | . | 1.2 | .
COc1ccc(NC(=O)c2ccc(-n3cncn3)c([N+](=O)[O-])c2)cc1 | 900.8* | -21.5 | -0.3 | 3.0 | -0.8 | 1.9 | -0.6[21 µM]
COc1cccc(NC(=O)CNC(=O)c2ccc(C)cc2)c1 | 499.1* | -0.5 | 1.2 | 1.5 | -1.1 | 0.9 | -0.4
COc1ccc2c(c1)[C@H]1[C@H](CO2)[C@H](c2ccccc2)[C@]2(C)C(=O)Nc3cc(C)ccc3C(=O)N12 | 462.6* | -2.3 | 1.7 | 51.2* | . | 1.0 | -0.6
CN(CP(=O)(O)C(O)c1ccccc1)S(C)(=O)=O (configuration not stated) | 935.3* | . | . | 0.7 | -1.7 | -1.3 | 0.3
N#C[C@H]1[C@H](c2ccccc2C2=CCCCC2)[C@H](CO)N1C(=O)NC1CCCCC1 | . | . | -2.1 | . | . | . | .
COCC(C)n1c(SCC(=O)NNC(=O)c2ccccc2)nc2ccccc2c1=O (configuration not stated) | 439.2* | -1.0 | 4.4 | -1.0 | . | 0.6 | -0.1
CCC(C)(C)C1CCc2[nH]nc(C(=O)NC3CCCC3)c2C1 (configuration not stated) | 150.9 | 2.2 | 1.8 | -4.1 | . | -2.8 | .

Screens as filed in PubChem BioAssay.
